Measured values: the supplement of paper PMC11732987, “Enantioselective OTUD7B fragment discovery through chemoproteomics screening and high-throughput optimisation” (Communications Chemistry, 2025)

Experiments:
Test in all cases: log2 ratio of Biotin-Ahx-Ub-VS probe labelling (fragment/DMSO); higher = less target engagement (more negative = stronger competition), active = hit call of the paper (q ≤ 0.05, log2 ratio ≤ -1)
Settings in all cases: compound concentration: 200 uM; treatment time: 3 h
USP34 = USP34 (UniProt Q70CQ2)
Summary of the method: (§1)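 Global-median-normalised Spectronaut label-free quantities were compared by unpaired t-test, and values are average log2 ratios of fragment over vehicle. Only proteins with ≥2 unique peptides were used. HEK293T lysate (495 µg per sample) was treated in triplicate with fragment at 200 µM or vehicle for 3 h and then with Biotin-Ahx-Ub-VS at 0.5 µM final for 1 h. Labelled DUBs were then NeutrAvidin-enriched, digested with LysC and trypsin, and run by diaPASEF LC-MS/MS.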

USP36 = target: T1, USP36 (UniProt Q9P275)
T1 sequence (whole entry): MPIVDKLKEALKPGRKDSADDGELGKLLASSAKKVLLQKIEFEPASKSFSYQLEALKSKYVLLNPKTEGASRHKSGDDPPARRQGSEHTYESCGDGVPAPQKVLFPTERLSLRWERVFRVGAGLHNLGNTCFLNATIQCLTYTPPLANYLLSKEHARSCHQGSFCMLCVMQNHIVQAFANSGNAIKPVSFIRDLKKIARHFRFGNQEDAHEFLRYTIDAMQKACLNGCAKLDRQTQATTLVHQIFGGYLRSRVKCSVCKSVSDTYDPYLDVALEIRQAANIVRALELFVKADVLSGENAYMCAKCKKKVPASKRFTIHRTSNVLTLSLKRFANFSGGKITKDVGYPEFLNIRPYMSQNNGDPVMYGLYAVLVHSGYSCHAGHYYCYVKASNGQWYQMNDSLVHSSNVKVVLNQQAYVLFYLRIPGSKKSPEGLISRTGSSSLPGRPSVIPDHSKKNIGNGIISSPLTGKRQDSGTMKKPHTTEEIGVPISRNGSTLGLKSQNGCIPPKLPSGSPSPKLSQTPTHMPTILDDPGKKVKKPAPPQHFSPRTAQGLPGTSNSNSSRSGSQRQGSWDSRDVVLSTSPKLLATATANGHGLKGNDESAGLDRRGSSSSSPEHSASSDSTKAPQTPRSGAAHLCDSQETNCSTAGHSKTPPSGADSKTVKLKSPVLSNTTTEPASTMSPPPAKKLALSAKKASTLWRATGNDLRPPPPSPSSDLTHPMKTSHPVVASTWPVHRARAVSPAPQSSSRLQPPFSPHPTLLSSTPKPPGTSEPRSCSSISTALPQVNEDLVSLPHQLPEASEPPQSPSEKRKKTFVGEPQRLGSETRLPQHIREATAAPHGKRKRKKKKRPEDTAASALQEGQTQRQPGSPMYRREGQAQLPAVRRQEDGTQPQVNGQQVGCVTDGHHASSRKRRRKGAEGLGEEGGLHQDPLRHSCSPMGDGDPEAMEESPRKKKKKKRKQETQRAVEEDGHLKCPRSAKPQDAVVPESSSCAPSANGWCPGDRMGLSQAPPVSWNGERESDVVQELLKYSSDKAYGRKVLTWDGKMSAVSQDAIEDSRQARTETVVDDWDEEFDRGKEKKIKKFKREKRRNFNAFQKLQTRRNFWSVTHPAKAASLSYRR
Summary of the method: as §1

USP38 = target: T2, USP38 (UniProt Q8NB14)
T2 sequence (whole entry): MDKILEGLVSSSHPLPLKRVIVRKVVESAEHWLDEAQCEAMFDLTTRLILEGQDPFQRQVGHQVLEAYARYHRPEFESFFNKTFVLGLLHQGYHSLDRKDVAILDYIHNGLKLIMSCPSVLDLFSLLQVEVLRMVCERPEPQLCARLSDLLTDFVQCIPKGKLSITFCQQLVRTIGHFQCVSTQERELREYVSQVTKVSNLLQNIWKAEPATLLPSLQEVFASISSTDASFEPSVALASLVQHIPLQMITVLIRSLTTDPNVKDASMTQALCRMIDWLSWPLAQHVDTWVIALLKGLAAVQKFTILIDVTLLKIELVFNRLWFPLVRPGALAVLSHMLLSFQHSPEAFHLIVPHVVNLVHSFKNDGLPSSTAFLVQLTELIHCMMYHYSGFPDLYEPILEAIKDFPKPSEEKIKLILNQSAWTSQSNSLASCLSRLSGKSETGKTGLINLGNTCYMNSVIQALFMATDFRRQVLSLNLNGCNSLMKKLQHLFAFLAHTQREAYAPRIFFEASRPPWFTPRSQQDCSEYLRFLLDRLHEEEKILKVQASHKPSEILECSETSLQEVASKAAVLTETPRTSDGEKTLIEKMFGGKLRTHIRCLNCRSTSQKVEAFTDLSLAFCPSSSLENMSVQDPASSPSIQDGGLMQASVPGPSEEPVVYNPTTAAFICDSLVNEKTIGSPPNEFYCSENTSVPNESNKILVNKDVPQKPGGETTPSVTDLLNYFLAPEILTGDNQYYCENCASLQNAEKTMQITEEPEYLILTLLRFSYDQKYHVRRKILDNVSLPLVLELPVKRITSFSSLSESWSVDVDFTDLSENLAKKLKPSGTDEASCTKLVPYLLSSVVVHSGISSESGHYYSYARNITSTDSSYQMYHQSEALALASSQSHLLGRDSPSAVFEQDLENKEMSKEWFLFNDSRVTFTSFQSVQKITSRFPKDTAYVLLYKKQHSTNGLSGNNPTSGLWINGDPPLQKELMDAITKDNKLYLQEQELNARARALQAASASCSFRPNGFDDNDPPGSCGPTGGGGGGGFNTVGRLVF
Summary of the method: as §1

USP39 = target: T3, USP39 (UniProt Q53GS9)
T3 sequence (whole entry): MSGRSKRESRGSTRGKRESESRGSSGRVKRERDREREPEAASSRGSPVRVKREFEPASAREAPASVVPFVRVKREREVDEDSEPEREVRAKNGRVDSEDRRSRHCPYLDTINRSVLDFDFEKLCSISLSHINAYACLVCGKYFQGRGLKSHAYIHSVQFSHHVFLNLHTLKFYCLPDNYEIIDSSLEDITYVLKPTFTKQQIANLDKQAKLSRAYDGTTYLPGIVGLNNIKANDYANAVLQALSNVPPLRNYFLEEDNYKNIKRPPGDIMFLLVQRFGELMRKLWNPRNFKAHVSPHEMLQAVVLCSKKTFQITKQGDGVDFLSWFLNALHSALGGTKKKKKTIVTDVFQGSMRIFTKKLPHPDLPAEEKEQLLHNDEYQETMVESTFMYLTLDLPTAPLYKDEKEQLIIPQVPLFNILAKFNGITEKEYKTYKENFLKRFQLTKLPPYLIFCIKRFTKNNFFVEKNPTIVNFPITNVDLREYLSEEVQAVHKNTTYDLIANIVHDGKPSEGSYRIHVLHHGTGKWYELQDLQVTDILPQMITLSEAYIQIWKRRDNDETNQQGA
Summary of the method: as §1

USP4 = target: T4, USP4 (UniProt Q13107)
T4 sequence (whole entry): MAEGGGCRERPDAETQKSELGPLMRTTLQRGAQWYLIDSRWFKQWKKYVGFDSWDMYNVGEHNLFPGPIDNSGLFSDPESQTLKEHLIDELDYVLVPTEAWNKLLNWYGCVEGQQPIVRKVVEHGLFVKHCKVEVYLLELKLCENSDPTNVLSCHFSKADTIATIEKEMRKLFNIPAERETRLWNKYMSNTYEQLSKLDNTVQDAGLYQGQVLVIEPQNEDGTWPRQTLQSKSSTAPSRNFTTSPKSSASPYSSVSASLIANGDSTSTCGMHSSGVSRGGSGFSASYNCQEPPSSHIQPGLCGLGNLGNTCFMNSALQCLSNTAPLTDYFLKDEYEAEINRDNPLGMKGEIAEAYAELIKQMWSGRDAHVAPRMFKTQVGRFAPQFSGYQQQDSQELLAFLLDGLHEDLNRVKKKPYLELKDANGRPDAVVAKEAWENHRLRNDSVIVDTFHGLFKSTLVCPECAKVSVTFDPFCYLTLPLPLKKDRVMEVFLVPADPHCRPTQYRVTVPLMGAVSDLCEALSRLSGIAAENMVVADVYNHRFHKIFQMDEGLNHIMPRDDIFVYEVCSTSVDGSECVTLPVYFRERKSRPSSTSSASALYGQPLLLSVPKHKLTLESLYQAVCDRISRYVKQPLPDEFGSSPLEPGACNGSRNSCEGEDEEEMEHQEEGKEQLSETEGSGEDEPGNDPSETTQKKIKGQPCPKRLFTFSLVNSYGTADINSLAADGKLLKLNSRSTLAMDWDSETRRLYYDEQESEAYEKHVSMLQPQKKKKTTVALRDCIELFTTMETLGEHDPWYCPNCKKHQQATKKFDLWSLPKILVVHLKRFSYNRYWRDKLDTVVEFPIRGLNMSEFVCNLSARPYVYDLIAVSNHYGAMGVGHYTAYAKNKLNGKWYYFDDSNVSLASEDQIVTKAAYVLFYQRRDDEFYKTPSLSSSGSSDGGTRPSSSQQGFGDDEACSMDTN
Summary of the method: as §1

Measured: log2 ratio of Biotin-Ahx-Ub-VS probe labelling

Sequence of USP34 (Q70CQ2 whole entry, the tested form may be a part): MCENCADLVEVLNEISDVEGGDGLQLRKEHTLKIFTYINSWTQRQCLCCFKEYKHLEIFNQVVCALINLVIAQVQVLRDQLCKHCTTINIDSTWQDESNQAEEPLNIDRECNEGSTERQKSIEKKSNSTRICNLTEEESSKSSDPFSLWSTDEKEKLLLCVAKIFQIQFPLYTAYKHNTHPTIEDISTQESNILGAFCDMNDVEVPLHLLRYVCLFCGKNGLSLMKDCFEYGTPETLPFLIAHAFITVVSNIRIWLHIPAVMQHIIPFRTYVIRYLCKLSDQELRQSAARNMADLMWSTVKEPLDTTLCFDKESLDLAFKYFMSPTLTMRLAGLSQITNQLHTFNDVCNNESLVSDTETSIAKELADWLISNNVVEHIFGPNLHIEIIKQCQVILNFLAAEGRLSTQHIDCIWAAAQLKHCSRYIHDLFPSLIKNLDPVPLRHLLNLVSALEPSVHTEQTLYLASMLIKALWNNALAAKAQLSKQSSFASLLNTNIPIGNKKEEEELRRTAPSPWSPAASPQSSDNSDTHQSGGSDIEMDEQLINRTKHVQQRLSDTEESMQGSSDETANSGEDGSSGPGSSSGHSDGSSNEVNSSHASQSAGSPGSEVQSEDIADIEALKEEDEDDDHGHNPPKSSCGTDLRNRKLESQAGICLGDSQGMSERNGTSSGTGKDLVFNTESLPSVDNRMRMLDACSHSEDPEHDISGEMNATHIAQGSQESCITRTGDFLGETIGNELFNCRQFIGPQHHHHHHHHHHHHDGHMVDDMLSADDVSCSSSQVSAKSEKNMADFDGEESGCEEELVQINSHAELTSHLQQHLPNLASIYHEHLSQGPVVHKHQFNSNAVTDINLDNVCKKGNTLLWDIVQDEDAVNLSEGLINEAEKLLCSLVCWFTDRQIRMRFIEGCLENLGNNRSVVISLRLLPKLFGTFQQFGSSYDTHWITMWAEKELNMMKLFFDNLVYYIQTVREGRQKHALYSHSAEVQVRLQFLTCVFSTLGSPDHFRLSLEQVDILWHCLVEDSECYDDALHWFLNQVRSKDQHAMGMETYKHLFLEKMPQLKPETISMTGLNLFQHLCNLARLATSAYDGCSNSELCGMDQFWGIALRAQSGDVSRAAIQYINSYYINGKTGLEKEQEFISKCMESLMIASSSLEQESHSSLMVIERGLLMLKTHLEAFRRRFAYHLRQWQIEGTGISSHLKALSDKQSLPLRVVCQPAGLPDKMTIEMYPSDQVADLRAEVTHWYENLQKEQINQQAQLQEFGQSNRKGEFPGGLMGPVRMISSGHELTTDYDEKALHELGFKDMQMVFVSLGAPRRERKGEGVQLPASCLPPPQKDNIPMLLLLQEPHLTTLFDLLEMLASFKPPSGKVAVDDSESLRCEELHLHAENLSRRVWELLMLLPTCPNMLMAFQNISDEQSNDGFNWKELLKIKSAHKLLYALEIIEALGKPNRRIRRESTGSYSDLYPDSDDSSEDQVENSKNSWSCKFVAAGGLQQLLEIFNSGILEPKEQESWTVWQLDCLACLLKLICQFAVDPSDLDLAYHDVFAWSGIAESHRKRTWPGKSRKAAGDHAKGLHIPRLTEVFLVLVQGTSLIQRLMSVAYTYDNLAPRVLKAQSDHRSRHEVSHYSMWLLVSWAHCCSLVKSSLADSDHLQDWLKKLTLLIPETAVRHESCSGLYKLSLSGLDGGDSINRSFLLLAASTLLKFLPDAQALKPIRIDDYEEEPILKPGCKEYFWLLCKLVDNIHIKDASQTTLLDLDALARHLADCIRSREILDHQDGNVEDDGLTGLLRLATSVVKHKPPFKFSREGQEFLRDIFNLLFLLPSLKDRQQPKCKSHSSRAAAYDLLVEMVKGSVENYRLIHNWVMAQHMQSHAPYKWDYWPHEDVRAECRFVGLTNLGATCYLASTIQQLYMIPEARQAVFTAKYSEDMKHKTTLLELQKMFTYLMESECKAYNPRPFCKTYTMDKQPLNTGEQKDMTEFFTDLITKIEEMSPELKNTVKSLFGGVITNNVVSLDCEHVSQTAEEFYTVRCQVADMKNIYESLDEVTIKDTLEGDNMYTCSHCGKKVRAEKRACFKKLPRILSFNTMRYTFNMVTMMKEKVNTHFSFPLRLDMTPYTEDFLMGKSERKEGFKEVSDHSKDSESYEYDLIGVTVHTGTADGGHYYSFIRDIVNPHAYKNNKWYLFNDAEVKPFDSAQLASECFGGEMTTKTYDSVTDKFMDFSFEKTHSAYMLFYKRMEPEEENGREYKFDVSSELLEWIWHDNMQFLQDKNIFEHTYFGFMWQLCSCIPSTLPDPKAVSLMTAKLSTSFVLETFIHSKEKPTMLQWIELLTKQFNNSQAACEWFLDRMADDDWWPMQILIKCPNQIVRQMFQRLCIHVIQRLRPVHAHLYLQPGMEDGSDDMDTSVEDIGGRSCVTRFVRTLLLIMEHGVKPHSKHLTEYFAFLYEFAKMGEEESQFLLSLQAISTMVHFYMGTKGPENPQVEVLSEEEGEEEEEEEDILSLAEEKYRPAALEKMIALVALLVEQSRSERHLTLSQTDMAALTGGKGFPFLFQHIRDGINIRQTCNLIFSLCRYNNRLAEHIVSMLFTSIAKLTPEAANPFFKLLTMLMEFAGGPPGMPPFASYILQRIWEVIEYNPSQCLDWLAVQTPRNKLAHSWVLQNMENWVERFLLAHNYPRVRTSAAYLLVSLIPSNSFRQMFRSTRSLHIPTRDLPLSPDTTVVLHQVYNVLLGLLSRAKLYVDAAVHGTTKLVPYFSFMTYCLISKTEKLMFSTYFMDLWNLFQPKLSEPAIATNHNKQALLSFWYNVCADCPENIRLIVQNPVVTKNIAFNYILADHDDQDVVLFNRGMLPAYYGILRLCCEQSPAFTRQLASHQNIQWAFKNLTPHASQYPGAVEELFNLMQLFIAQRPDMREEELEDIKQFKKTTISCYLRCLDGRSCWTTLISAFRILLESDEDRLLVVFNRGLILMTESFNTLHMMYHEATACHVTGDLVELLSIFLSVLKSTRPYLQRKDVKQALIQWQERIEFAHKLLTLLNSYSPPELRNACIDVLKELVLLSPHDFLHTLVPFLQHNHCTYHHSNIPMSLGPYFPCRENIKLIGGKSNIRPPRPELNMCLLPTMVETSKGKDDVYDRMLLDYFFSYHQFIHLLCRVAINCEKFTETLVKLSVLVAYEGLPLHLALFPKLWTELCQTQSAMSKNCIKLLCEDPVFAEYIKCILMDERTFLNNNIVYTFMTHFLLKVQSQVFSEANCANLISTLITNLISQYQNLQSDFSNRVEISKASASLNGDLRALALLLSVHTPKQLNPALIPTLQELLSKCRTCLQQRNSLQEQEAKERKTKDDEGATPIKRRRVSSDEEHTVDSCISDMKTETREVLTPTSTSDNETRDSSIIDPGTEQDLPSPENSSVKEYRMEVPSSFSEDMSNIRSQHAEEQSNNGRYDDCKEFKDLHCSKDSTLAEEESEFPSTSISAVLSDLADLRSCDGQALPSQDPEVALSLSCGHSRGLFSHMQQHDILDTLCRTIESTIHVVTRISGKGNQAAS

O=C(CCl)N1CCCN(C(=O)c2ccc(Cl)cc2)CC1
inactive: USP34 -0.425 | USP36 0.0741 | USP38 -0.22 | USP39 -0.317 | USP4 -0.259
